Molecules are shown by their SMILES. Compounds without any hit were thinned out: in the full panel of roughly 83,000, 20% have a hit.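 The endpoint reported here, percent growth, reads 100 for growth as untreated, 0 for no net growth and -100 for all cells dead.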 A number with no mark means an inactive call. Activity calls are given as the source filed them. Rule for the calls: active = growth percent below 10; inactive = the rest.

Among the data in PubChem BioAssay (NCI) are growth values, retold here.

Assay in all cases: NCI-60 one-dose screen, 48 h (100 = growth as untreated, 0 = no growth, -100 = all killed)
Holding throughout (conditions): 10 µM unless noted

Assay [1] concerns SK-MEL-2 melanoma.
In assay [2] the test system is EKVX NSCLC.
Assay [3] deals with SN12C renal.
Assay [4] concerns UO-31 renal.
In assay [5] the test system is TK-10 renal.
Assay [6] concerns ACHN renal.
The subject of assay [7] is CAKI-1 renal.
Assay [8] concerns A498 renal.
The test system of assay [9] is CCRF-CEM leukemia.
Assay [10] concerns MOLT-4 leukemia.
Assay [11] concerns SR leukemia.
The subject of assay [12] is RPMI-8226 leukemia.
In assay [13] the test system is OVCAR-8 ovarian.
For assay [14], the system named is OVCAR-5 ovarian.
In assay [15] the test system is SK-OV-3 ovarian.
Assay [16] has as its system IGROV1 ovarian.
Assay [17] relates to OVCAR-3 ovarian.
Assay [18] relates to HS 578T breast.
For assay [19], the system named is NCI/ADR-RES ovarian.

`COc1ccc(N(c2nc(-c3ccc([N+](=O)[O-])cc3)cs2)C(C)C)cc1`: the growth in assay [1] is 92.1%; in assay [2], 65.8%; in assay [3], 91.4%; in assay [4], 69.3%; in assay [5], 88.9%; in assay [6], 89%. Besides, the growth is 62.6% in assay [7]; 59.5% in [8]; 62.5% in assay [9]; 68.5% in [10]; 66.5% in assay [11]; 52.7% in assay [12]. In addition, the growth in [13] is 89.6%; in assay [14] it was 109%; in assay [15], 81.7%; in assay [16] it was 80.4%; in assay [17], 81.1%; in [18] it was 85%. The growth in assay [19] was 86.2%.

With `C=C(C)[C@@H]1CC[C@]2(COCCCN)CC[C@]3(C)[C@H](CC[C@@H]4[C@@](C)(CCCNCCCN)[C@H](C(=C)C)CC[C@]43C)[C@@H]12`, the growth in [1] is -59.3% [100 µM] (active); in assay [2] it was -60.8% [100 µM] (active); in assay [3] it was -52% [100 µM] (active); in assay [4] it was -79.8% [100 µM] (active); in assay [5], -62.4% [100 µM] (active); in assay [6], -67.5% [100 µM] (active). For the same compound, the growth in assay [7] was -77.1% [100 µM] (active); in assay [8], -77% [100 µM] (active); in [9] it was -26.9% [100 µM] (active); in assay [10] it was -31.6% [100 µM] (active); in assay [11], 44.4% [100 µM]; in [12] it was -53.4% [100 µM] (active). In addition, the growth in assay [13] is -56.7% [100 µM] (active); in assay [14], -63.6% [100 µM] (active); in assay [15], -60.4% [100 µM] (active); in assay [16], -58.6% [100 µM] (active); in [17] it was -53.3% [100 µM] (active); in assay [18] it was -39.2% [100 µM] (active). In [19], the growth is -53.6% [100 µM] (active).

With `COC(=O)[C@]12CCC(C)(C)C[C@H]1C1=CC[C@@H]3[C@@]4(C)C/C(=C/c5cccnc5)C(=O)C(C)(C)[C@@H]4CC[C@@]3(C)[C@]1(C)CC2`, the growth in assay [1] is -70.3% [100 µM] (active); in assay [2] it was -44.8% [100 µM] (active); in assay [3], -51.4% [100 µM] (active); in [4], -81.6% [100 µM] (active); in [5], -35.9% [100 µM] (active); in assay [6] it was -61.1% [100 µM] (active). Further, the growth is -15.4% [100 µM] (active) in assay [7]; -69.8% [100 µM] (active) in [8]; 2.85% [100 µM] (active) in assay [9]; -14% [100 µM] (active) in assay [10]; 47.7% [100 µM] in [11]; -38.4% [100 µM] (active) in [12]. Also, the growth in [13] was 0.407% [100 µM] (active); in assay [14] it was -19.5% [100 µM] (active); in assay [15], 7.52% [100 µM] (active); in assay [16] it was -34.2% [100 µM] (active); in [17] it was -1.73% [100 µM] (active); in [18] it was -18.5% [100 µM] (active). In addition, in assay [19], the growth was -40.5% [100 µM] (active).

For `O=C(Nc1cccc2cccnc12)c1cc(C(=O)c2ccc(Cl)cc2)n2ccc(-c3ccncc3)cc12`, the growth is 112% in assay [1]; 107% in assay [2]; 101% in [3]; 81.4% in assay [4]; 108% in assay [5]; 99.7% in [6]. For the same compound, the growth was 83.4% in [7]; 90.5% in assay [8]; 115% in assay [9]; 129% in [10]; 125% in assay [11]; 103% in [12]. The growth in assay [13] is 97.8%; in assay [14], 98.9%; in assay [15], 92.1%; in [16], 89.1%; in assay [17], 111%; in assay [18], 89.6%. In addition, the growth in assay [19] was 105%.

As for `C=C(C)[C@@H]1CC[C@]2(C(=O)N3CCN(C)CC3)CC[C@]3(C)[C@H](CC[C@@H]4[C@@]5(C)C/C(=C/c6ccncc6)[C@H](O)C(C)(C)[C@@H]5CC[C@]43C)[C@@H]12`, the growth was -60.1% [100 µM] (active) in assay [1]; -1.55% [100 µM] (active) in [2]; -44.2% [100 µM] (active) in [3]; -61.4% [100 µM] (active) in [4]; 22% [100 µM] in [5]; -0.441% [100 µM] (active) in [6]. Also, the growth in [7] was 12.1% [100 µM]; in [8] it was -28.9% [100 µM] (active); in assay [9], -5.24% [100 µM] (active); in assay [10], -24.4% [100 µM] (active); in assay [11] it was -14.3% [100 µM] (active); in assay [12] it was -26.6% [100 µM] (active). Moreover, the growth was -57.9% [100 µM] (active) in assay [13]; 7.38% [100 µM] (active) in assay [14]; 0.185% [100 µM] (active) in assay [15]; -23.5% [100 µM] (active) in assay [16]; -50% [100 µM] (active) in assay [17]; -19.5% [100 µM] (active) in assay [18]. In addition, the growth in assay [19] was -64% [100 µM] (active).

In the case of `C=C(CN=[N+]=[N-])[C@@H]1CC[C@]2(C)[C@H](CC[C@@H]3[C@H]4[C@H]5OC(=O)[C@@]4(CCC5(C)C)CC[C@]32C)[C@@]1(C)CCC#N`, the growth in assay [1] is 83.4% [100 µM]; in assay [2], 90.6% [100 µM]; in assay [3] it was 76.2% [100 µM]; in assay [4] it was 80.2% [100 µM]; in assay [5], 105% [100 µM]; in [6], 93.9% [100 µM]. Besides, the growth in [7] was 53.5% [100 µM]; in assay [8], 85.2% [100 µM]; in assay [9] it was 74.6% [100 µM]; in assay [10], 58% [100 µM]; in [11] it was 64% [100 µM]; in [12], 57% [100 µM]. The growth in assay [13] is 92.2% [100 µM]; in assay [14], 98.3% [100 µM]; in [15], 75.4% [100 µM]; in assay [16] it was 106% [100 µM]; in assay [17] it was 82.5% [100 µM]; in [18], 88.5% [100 µM]. In addition, the growth in [19] is 90.8% [100 µM].
